The record followed here is PubChem BioAssay (NCI).

Molecules are shown by their SMILES. About 83,000 compounds went through this panel and 20% of them were active in at least one assay; those are over-represented in the sample as a whole.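 How to read the values: 0–100, growth inhibition (40 = 60% inhibited); 0, no net growth; -100 to 0, cell death (-40 = 40% of starting cells died; -100 = all dead).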 A number with no mark means an inactive call. Calls of active or inactive are those of the source. How the source made its calls: active means growth percent below 10; inactive means the rest.

The test concerns MDA-MB-468 breast. Nature of the test: NCI-60 one-dose screen, 48 h (100 = growth as untreated, 0 = no growth, -100 = all killed). The note with it: 10 µM unless noted.
As for `Cc1ccccc1COc1ccc(-c2ccnn2-c2ccc(Cl)cc2)cc1`, the growth was 41.1%. Consider `COc1ccc(-c2c3c(cn2Cc2cccc(OC)c2)-c2oncc2CCC3)cc1`, for which the growth is 88.7%. Under `C=C(c1ccc(C(=O)O)c(F)c1)c1cc2c(cc1C)C(C)(C)CCC2(C)C` stands 97.6%; under `O=C(CC(=O)Nc1cccc(C(=O)O)c1)Nc1cccc(C(=O)O)c1`, 108%; under `CCN1C(=O)N(CC)C2C1NN=c1s/c(=C3\C(=O)N(CC(C)(C)C)c4ccccc43)c(=O)n12` (stereo not given), 18%.

With `OCC1OC(n2ccc3c2ncn2ncnc32)C(O)C1O` (stereo not given), the growth is -5.09% (active). Under `Clc1nc2ccccc2cc1Cn1nnc(Cc2ccccc2)n1` stands 11.1%; under `Oc1ccc(O)c(-[n+]2ccccc2)c1`, 91.8%; under `COc1cccc(Cn2c(-c3nonc3NC(C)=O)nc3ccccc32)c1`, -7.42% (active). As to `COc1ccc(C2=NN(C(N)=S)C(c3ccc4c(c3)OCO4)C2)cc1` (stereo not given), the growth is -0.33% (active).

Turning to `CC(C)c1[nH]nc2c(NCc3ccc(-c4ccccn4)cc3)nc(SCCN(C)C)nc12`, the growth is -50.1% (active). Under `COc1cc(-c2nc(Nc3nc4ccccc4s3)[nH]c(=O)c2C#N)cc(OC)c1O` stands 105%. In the case of `C=C(C)C(C(=O)OCC)(C(=O)OCC)C(C)C`, the growth was 109%. For `O=S(=O)(c1cc(Cl)ccc1O)c1cc(Cl)ccc1O`, the growth was 63.1%. On to `c1cc(C2CCCCC2)ccc1-c1cnc2nonc2n1`, for which the growth was 2.69% (active).

`CCN1C(=O)C2(Nc3ccccc3S2)c2cc(C)ccc21` (stereo not given): the growth was 98.6%.

For `COc1ccc(C(=O)c2cc(OC)c(OC)c(OC)c2)cc1/C=C/C(=O)c1ccc(O)cc1`, the growth was 34.3%.

Regarding `Nc1c(Cl)cccc1[N+](=O)[O-]`, the growth is 115%.

As for `COc1ccc(N/C=C/C2=[N+](C)c3ccccc3C2(C)C)c(OC)c1`, the growth was 80.5%.

Regarding `O=C(CN1CCOCC1)Nc1nc(-c2cc3ccccc3oc2=O)cs1`, the growth is 107%. Under `COc1ccc(Oc2nc(Nc3ccc(N4CCOCC4)cc3)ncc2NC(=O)c2cccc(C(F)(F)F)c2)cc1` stands 93%. Take `NCCCNc1nc2ccccc2c2c(=O)c3cc(F)ccc3sc12`: the growth is 1.26% (active). With `Cc1ccc(CCCC(=O)O)c(C)c1`, the growth is 91.7%. Under `FC(F)(F)c1[nH]ncc1-c1nc2ccc3n[nH]c(C#Cc4cccnc4)c3c2c2c1CCCC2` stands 73.9%. For the compound `Cc1ccc2c(-c3nnc(N)s3)cc(=O)oc2c1C`, the growth was 95.6%. Regarding `c1cc(N2CCCC2)c2nc(-c3[nH]ncc3Nc3ncnc4[nH]ccc34)[nH]c2c1`, the growth is -76.2% (active). As for `CCOC(OCC)c1cnc2nc(NC(C)=O)[nH]c(=O)c2n1`, the growth was 109%. In the case of `C=C(C)[C@@H]1CC[C@]2(C(=O)OCCCC[P+](c3ccccc3)(c3ccccc3)c3ccccc3)CC[C@]3(C)[C@H](CC[C@@H]4[C@@]5(C)CC[C@H](OC(=O)C(Cl)Cl)C(C)(C)[C@@H]5CC[C@]43C)[C@@H]12`, the growth was -61.7% (active).

For `COc1ccc(CNS(=O)(=O)/N=C2\NC(=O)NC2=C(Cl)Cl)cc1`, the growth was 19.4%. For `CN(C)CCCn1c2c(c3cc(-c4cccc(S(N)(=O)=O)c4)ccc3c1=O)C(=O)c1ccccc1-2`, the growth was 88.5%.

For the compound `CC1=C[S+](c2ccccc2)c2cccc3cc4ccccc4c1c23` (stereo not given), the growth is -70% (active).

For the compound `O=C1c2cc3c(cc2-c2c1c1cc(F)c(F)cc1c(=O)n2CCCn1ccnc1)OCO3`, the growth is -53.6% (active). Regarding `O=C1c2ccccc2-c2cn(Cc3ccccc3)c3cccc(c23)C1c1cccnc1` (stereo not given), the growth is 27.9%. Consider `CCc1ccc(-c2ccc(NC3CCCCCC3)nn2)cc1S(N)(=O)=O`, for which the growth is 102%. `CNc1nc(NC2CCCC2)nc(Sc2ccc(OC)cc2)n1`: the growth is 42.5% [100 µM].

For the compound `CC(=O)[C@H]1CC[C@H]2[C@@H]3CC[C@H]4CC=CC[C@]4(C)[C@H]3CC[C@]12C`, the growth is 84.7%. As to `Clc1cc(Br)ccc1-c1ccc(CNCC2CCNCC2)o1`, the growth was 21.2%. In the case of `C#CCOc1cccc(Nc2ncnc3c(NC(=O)C=C)cccc23)c1`, the growth is -15.2% (active).

For the compound `CCNC(=S)NNC(=O)c1cc2ccc1CCc1ccc(cc1)CC2`, the growth is 106%. Take `Nc1ncc(-c2ccc3ncnc(NCc4ccccc4)c3c2)cn1`: the growth was -11.7% (active).
